EBV LMP1 NFkB – reduces LMP1-driven NF-kappaB luciferase signal. 0.69% of 350,000 active. inhibition, % at 12.5 µM. LMP1-induced NF-kappaB luciferase reporter cells, luminescence. AID 504558; in the data active means inhibition above about 41%; inconclusive means no clear call, values can overlap the other calls;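 further: 0% = neutral control wells and 100% = reference inhibitor control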
Glyco luc inh – blocks N-linked glycosylation in D54 reporter cells | AID 588692 | D54 ERlucT glycosylation luciferase reporter, 24 h; percent of 100 nM tunicamycin response | reporter increase, % at 12.5 µM | 0.23% of 360,000 active;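 active means mean luciferase reporter signal, scaled so untreated is 0 and the glycosylation-blocking control 100, at or above a set limit in every replicate; inconclusive means mean reaches the limit but not every replicate does; inactive means mean below the limit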;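 further: luciferase carries N-glycosylation sites so blocking glycosylation raises the light; 0% = median of neutral control wells and 100% = median of 100 nM tunicamycin wells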
PAX8 inh HTS – inhibitors of PAX8 transcriptional activity in RMG-I cells; 1.2% of 360,000 active; RMG-I TPO-luciferase reporter, SteadyGlo, 24 h; inhibition, % at 12.6 µM;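 active means mean replicate inhibition at least 60% with every replicate also reaching 60%; inconclusive means only one of the two criteria is met; inactive means mean below 60% and not all replicates reaching 60%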;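 further: luciferase light reporting Pax8 driven TPO promoter activity; plate controls were median of neutral control wells for no effect and mitoxantrone controls for full effect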
NSD2 HMT inh – NSD2 (human) methyltransferase inhibition; O96028; NSD2 peptide methylation, AlphaScreen, 120 min; inhibition, % at 12.5 µM; 0.54% of 310,000 active; in the data active means inhibition above about 50%
Target sequence (O96028 whole entry, looked up): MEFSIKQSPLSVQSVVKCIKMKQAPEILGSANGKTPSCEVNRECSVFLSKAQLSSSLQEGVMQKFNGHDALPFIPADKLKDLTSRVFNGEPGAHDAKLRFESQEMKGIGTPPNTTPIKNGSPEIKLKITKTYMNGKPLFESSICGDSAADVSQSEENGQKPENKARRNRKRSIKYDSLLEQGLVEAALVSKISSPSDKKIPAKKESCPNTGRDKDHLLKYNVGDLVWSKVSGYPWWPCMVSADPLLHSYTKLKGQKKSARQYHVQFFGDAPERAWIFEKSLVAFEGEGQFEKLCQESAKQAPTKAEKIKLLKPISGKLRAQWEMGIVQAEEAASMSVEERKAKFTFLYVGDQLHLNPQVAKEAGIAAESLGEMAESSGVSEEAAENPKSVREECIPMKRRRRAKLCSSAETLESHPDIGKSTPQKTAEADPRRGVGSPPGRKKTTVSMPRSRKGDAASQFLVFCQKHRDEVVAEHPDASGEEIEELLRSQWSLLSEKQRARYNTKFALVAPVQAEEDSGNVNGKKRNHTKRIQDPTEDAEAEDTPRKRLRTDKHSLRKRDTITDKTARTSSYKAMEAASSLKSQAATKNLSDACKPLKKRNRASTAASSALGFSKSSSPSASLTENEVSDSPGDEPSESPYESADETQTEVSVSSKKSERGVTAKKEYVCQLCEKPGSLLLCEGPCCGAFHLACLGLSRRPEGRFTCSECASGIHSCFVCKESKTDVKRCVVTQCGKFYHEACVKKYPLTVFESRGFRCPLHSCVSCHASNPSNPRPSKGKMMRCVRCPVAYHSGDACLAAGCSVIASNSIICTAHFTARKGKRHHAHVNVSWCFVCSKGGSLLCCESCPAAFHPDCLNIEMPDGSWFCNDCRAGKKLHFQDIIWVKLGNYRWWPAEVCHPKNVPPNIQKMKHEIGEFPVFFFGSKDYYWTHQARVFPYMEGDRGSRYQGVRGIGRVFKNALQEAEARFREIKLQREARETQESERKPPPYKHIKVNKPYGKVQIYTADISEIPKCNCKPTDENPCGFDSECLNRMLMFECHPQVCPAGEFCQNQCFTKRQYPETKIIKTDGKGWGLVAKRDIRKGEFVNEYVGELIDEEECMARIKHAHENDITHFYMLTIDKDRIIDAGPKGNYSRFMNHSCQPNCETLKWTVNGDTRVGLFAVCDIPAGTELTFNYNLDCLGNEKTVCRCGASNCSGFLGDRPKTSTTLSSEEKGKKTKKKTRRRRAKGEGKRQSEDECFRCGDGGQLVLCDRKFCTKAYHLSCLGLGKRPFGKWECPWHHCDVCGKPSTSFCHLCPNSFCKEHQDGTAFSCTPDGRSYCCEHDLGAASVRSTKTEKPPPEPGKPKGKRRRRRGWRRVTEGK
Env fusion inh – HIV envelope-mediated fusion inhibition; HeLa-JRFL Env/CEM21 cell fusion, luciferase; inhibition, % at 12.3 µM; 1.1% of 360,000 active; AID 651610;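 active means mean replicate inhibition score of at least 50 and every replicate individually at or above 50; inconclusive means only one of the two criteria met; inactive means mean below 50 and not all replicates reaching 50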;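 further: 0% = plate neutral controls and 100% = maraviroc near 300 nM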
Shn3 3UTR inh – Schnurri-3 reporter inhibition in Clone20 osteoblasts; 0.52% of 360,000 active; Clone20 osteoblast Shn3 3'UTR firefly luciferase, 24 h; inhibition, % at 12.5 µM;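 active means mean inhibition of at least 75% with every replicate also reaching 75%; inconclusive means mean inhibition at least 75% but some replicate below; inactive means mean inhibition below 75%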;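 further: 0% = median of neutral control wells and 100% = pilot-screen positive control compound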
Numbers without * were called inactive; ? = inconclusive; · = no result given; ! = a repeat was not active; [ ] = another dose, or the depositor's remark. Hits are enriched below; roughly 2.8% of the tested compounds scored in any of these assays.

SMILES	EBV LMP1 NFkB	Glyco luc inh	PAX8 inh HTS	NSD2 HMT inh	Env fusion inh	Shn3 3UTR inh
CCOc1ccc(N2CC(C(=O)Nc3ccc(S(=O)(=O)N4CCCC4)cc3)CC2=O)cc1 (stereo not drawn)	3	2	2	2	-4	-5
CN(Cc1c(C(=O)N/N=C/c2cccc(O)c2)nnn1-c1nonc1N)C1CCCCC1	1	1	4	1	-9	-1
O=c1oc(-c2ccco2)nc2c1cnn2-c1ccccc1	-2	-1	·	-3	·	-13
O=C(O)c1ccc(C(=O)O)c(C(=O)c2ccc(NC(=O)c3ccccc3)cc2)c1	60*	2	9	2	-5	-8
COc1cc(/C=N/NC(N)=S)ccc1OCc1ccc(C)cc1	-10	-6	75*	7	-26	19
Cc1cc(C)n(-c2nc(Nc3ccccc3C(F)(F)F)nc(-n3nc(C)cc3C)n2)n1	33	-8	·	-2	·	97*
Cc1ccc(S(=O)(=O)Nc2cc(-c3nn(C)c(=O)c4ccccc34)ccc2N2CCOCC2)cc1	-2	45*	·	-8	-5	18
COc1ccc(CCN2CCC(Nc3nc4ccccc4n3Cc3ccc(F)cc3)CC2)cc1	-25	-4	74*	·	-7	14
O=C(N/N=C/c1sc(N2CCOCC2)nc1-c1ccccc1)c1cccc(S(=O)(=O)N2CCCC2)c1	11	-5	74*	-4	56*	90*
O=C(NC12CC3CC(CC(C3)C1)C2)c1ccc([N+](=O)[O-])o1	-2	-8	98*	1	-22	-2
CCN(CC)CCCN(Cc1cc2cc3c(cc2[nH]c1=O)OCO3)C(=S)NCCOC	3	-1	-1	27	-1	-18
CC(C)c1ccc(/C=C/C(=O)N2CCc3ccccc3C2)cc1	-3	3	67*	0	·	6
Clc1ccc(CN(Cc2ccccc2)C(c2cccs2)c2nnnn2C2CCCC2)cc1 (stereo not drawn)	2	-11	·	-7	94*	·
C[C@@H]1CN([C@H](C)CO)C(=O)c2cc(NC(=O)Nc3ccc(C(F)(F)F)cc3)ccc2O[C@@H](C)CCCCO[C@H]1CN(C)Cc1ccc2c(c1)OCO2	·	·	108*	·	?	·
O=C(c1ccc(F)cc1)N1CC(=O)N2[C@H](CO)[C@@H](c3ccc(C#CC4CC4)cc3)[C@@H]2C1	·	·	-6	·	·	·
O=C1Nc2c(Cl)cc(Cl)cc2C12Nc1ccccc1S2 (stereo not drawn)	·	·	-69	-24	55*	·
CNCc1ccccc1OCC(=O)Nc1ccccc1	-5	2	·	40	-79	-20
Cc1noc(C)c1NC(=O)N(C)C[C@H]1Oc2c(NC(=O)Nc3ccc(F)cc3)cccc2C(=O)N([C@H](C)CO)C[C@@H]1C	·	·	-13	·	-15[16.7 µM]	·
C[C@H](O)C#Cc1ccc([C@H]2[C@H]3CN(C(=O)Nc4ccccc4)CCCCN3[C@H]2CO)cc1	·	·	69*	·	·	·
CCc1nc(N)nc(N)c1-c1ccc(Cl)c(N=[N+]=[N-])c1	1	-2	16	-4	44	81*!
C[C@@H]1CCCCO[C@H](CN(C)C(=O)Nc2ccccc2)[C@@H](C)CN([C@H](C)CO)C(=O)c2cc(NC(=O)Nc3ccc(C(F)(F)F)cc3)ccc2O1	·	·	12	·	·	·
O=C(C[C@@H]1C=C[C@H](NC(=O)c2ccccn2)[C@H](CO)O1)NCc1cccc(F)c1	·	·	-10	·	2[16.7 µM]	·
O=C1Nc2ccc(Br)cc2/C1=N\N=C\C1=C(N2CCOCC2)C(=C/c2ccccc2)/CC1	-2	6	-3	-1	11	-16
CC1(C)SC2c3ccccc3C(=O)N2[C@@H]1C(=O)NCCCN1CCOCC1 (stereo partly drawn)	71*	-1	·	-2	·	-4
C[C@@H]1CN([C@H](C)CO)C(=O)Cc2cc(NC(=O)CCCCCC(=O)Nc3ccccc3N)ccc2O[C@@H]1CN(C)Cc1ccccc1	·	·	12	·	9[16.7 µM]	·
SMILES	EBV LMP1 NFkB	Glyco luc inh	PAX8 inh HTS	NSD2 HMT inh	Env fusion inh	Shn3 3UTR inh
C[C@@H](NC(=O)C[C@@H]1CC[C@@H]2[C@H](COC[C@@H](O)CN2C(=O)Nc2cc(Cl)cc(Cl)c2)O1)c1ccccc1	·	·	24	·	·	·
CN(Cc1cccc(C(F)(F)F)c1)C(=O)C1CCC(=O)N(CC2CCCCC2)C1 (stereo not drawn)	-2	-2	-6	·	15	-21
O=C(NCc1ccccc1Br)c1cccc2c1C(=O)c1ccc(-c3ccc(OC(F)(F)F)cc3)cc1S2(=O)=O	-47	156*	·	·	·	21
Cc1ccc2[nH]cc(/C=C/c3cc[n+](C)cc3)c2c1	14	-1	78*	1	41	39
CCOC(=O)NCc1ccccc1	84*	1	·	·	·	-15
CNC[C@H]1Oc2cc(C#Cc3ccccc3F)ccc2S(=O)(=O)N([C@H](C)CO)C[C@@H]1C	·	·	-19	·	13[16.7 µM]	·
C[C@@H]1CN([C@H](C)CO)C(=O)c2cc(/C=C/c3ccccc3)cnc2O[C@@H]1CN(C)S(=O)(=O)c1cccs1	·	·	·	·	12[16.7 µM]	·
CN(C)C(=O)C[C@H]1CC[C@H](NC(=O)NC2CCCCC2)[C@@H](CO)O1	·	·	-7	·	-19[16.7 µM]	·
O=C(NCc1cccnc1)c1ccc(-c2ccc(Cl)cc2)o1	-6	4	-4	0	8	11
CNC[C@H]1Oc2ncc(/C=C/c3ccccc3)cc2C(=O)N([C@@H](C)CO)C[C@H]1C	·	·	-53	·	·	·
Cc1cccc2sc(NNC(=O)c3ccc(S(=O)(=O)N4CCc5ccccc5C4)cc3)nc12	-19	-11	77*	·	-14	72
COc1ccccc1NC(=O)N[C@@H]1CC[C@H](CCn2cc(-c3ccccc3OC)nn2)O[C@H]1CO	·	·	2	·	21[16.7 µM]	·
Cc1ccc(S(=O)(=O)CC(=O)Nc2ccccn2)cc1	-3	1	-10	-2	-1	-8
C[C@H]1CN([C@@H](C)CO)S(=O)(=O)c2ccc(C3=CCCC3)cc2O[C@@H]1CN(C)C(=O)C1CCOCC1	·	·	-20	·	13[16.7 µM]	·
CC1CCCC(C)N1CCCNC(=O)c1nn(C)c2c1CSc1ccccc1-2 (stereo not drawn)	-15	-3	27	2	80*	8
C[C@@H]1CN([C@H](C)CO)C(=O)c2cc(NS(=O)(=O)c3ccc(Cl)cc3)ccc2O[C@@H](C)CCCCO[C@H]1CN(C)S(=O)(=O)c1ccc(F)cc1	·	·	87*	·	-15[16.7 µM]	·
COc1ccc(-c2cc(=O)oc3cc(OC(=O)C4CCCCC4)c(Cl)cc23)cc1	34	-9	-27	-6	66*	20
O=C(NC(=S)Nc1cccc2[nH]ncc12)c1ccccc1	8	-9	-172	-3	4	-53
CCN(CC)c1ccc(/C=C2\C(=O)N(c3nnc(C)c(=O)[nH]3)N=C2C)cc1	7	43*	7	5	-12	2
CCN(CC)C(=O)[C@H]1C[C@H](CC(=O)NCc2ccc(OC)c(OC)c2)C(=O)N2CCc3c([nH]c4cc(CCC(=O)N(C)C)ccc34)[C@]12C	-1	1	-4	·	12	-7

Compound activity (PubChem)
